Reference: PubChem BioAssay (Tox21)
Records with an inconclusive call do not appear. Unmarked numbers belong to inactive results. The source made the active and inactive calls. Calls follow the shape of the full dose curve.

Biological target: Beta-2 adrenergic receptor (Homo sapiens) (UniProt P07550)
Assay: Adrenergic beta2 receptor (ADRB2) small molecule antagonists, cell-based qHTS assay (AID 1963592); also: nearly all actives have a fitted effect of over 50% in size
Settings: CHO-ADRB2 cells, isoproterenol-stimulated cAMP HTRF ratio, 0.5 h; series mostly up to 92.4 µM; activity change, negative = inhibition: at the top concentration
Description: U.S. Tox21 Program National Center for Advancing Translational Sciences [NCATS] Division of Preclinical Innovation [DPI] U.S. Environmental Protection Agency [EPA] National Institutes of Environmental Health Sciences [NIEHS] National Toxicology Program [NTP] U.S. Food and Drug Administration [FDA] Tox21 Assay Overview: Beta adrenergic receptors (Beta-ARs) belong to the G-protein coupled receptor (GPCR) superfamily, includes three subtypes - beta1, beta2, and beta3. Beta1-AR is the predominant receptor subtype expressed in the heart, and beta2-AR is expressed in the kidney, lung, blood vessel and in the heart, and beta3 is found in the adipocytes. Beta1 and 2 ARs couple to Gs protein and elevate cyclic adenosine mono phosphate (cAMP), which activates protein kinase A and leads to the downstream signaling responsible for the physiological actions. Beta-AR agonists or antagonists are the most prescribed therapeutic agents for heart failure and asthma, and these were one of the first target receptors for the rational drug design. Tox21 10K compound library was screened using the cAMP-Gs dynamic assay (Cisbio Bioassays, Shelton, CT) to identify agonists/antagonists of the Gs-coupled human adrenergic, beta2 receptor (ADRB2) in the CHO-ADRB2 cell line (Codex BioSolutions, Inc. Gaithersburg, MD), which stably over-expresses ADRB2. The principle of cAMP-Gs dynamic assay is based on HTRF technology, which facilitates the fluorescence resonance energy transfer (FRET) between donor Europium cryptate and acceptor d2-labeled cAMP. The cAMP generated within cells competes with the red acceptor, d2-labled cAMP, for binding to the monoclonal anti-cAMP-cryptate (Europium donor). An increase in intracellular cAMP leads to the disruption of FRET signal, and the signal is inversely proportional to the cAMP concentration. Propranolol HCl (Sigma-Aldrich, St. Louis, MO) was used as a positive control in the screening.
Tox21 Assay Protocol Summary: CHO-ADRB2 cells were dispensed at 1,000/well in 4uL assay medium into white/solid 1536-well plates (Greiner Bio-One North America Inc., Monroe, NC) using a Multidrop Combi dispenser (ThermoFisher Scientific, Waltham, MA). The assay plates were incubated at 37C and 5% CO2 for an overnight (18-20hr). Then positive control and test compounds dissolved in DMSO were transferred to the assay plates at 23nL using a Pintool station (Wako, San Diego, CA). Following the compound and positive control transfer, 1uL agonist-stimulation mix containing 1nM Isoproterenol HCl, 100uM IBMX and 25uM Ro-20-1724 was added to each well of the assay plates using BioRAPTR Flying Reagent Dispenser (FRD, Beckman Coulter, Brea, CA). The assay plates were incubated at room temperature for 0.5hr. Then 2.5ul each d2-labled cAMP and anti-cAMP-cryptate solutions were added separately to each well of the assay plates using an FRD and the assay plates were incubated at room temperature for 1hr. The fluorescence signal was measured at two different wavelengths (665nm and 615nm) using an Envision plate reader (Perkin Elmer, Shelton, CT). Data were expressed as the ratio of 665 nm/615 nm.
% is scaled to controls: 0 for no effect and ±100 for the full control effect.

Beta-2 adrenergic receptor (Homo sapiens), sequence (P07550 whole entry, looked up): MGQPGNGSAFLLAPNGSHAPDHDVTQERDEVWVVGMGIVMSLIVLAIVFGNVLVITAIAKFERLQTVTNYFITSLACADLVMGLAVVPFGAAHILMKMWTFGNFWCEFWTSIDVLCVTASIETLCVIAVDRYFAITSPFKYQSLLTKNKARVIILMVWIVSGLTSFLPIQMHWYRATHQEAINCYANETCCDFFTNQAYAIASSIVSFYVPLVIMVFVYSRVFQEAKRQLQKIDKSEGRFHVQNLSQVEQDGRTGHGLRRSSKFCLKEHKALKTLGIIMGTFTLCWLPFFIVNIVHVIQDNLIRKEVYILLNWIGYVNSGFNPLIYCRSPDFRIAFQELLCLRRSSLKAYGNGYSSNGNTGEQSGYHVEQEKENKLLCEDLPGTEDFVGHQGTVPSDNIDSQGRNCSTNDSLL

| SMILES | Potency | activity change, negative = inhibition |
| --- | --- | --- |
| Clc1ccc(C(c2ccccc2Cl)C(Cl)Cl)cc1 (stereo not given) | inactive |  |
| CCC(=O)Nc1cccc(N)c1 |  | -1.83% |
| CCCCCCCCCCCCC(=O)O |  | 10.2% |
| O=C(O)Cc1ccc(CCNS(=O)(=O)c2ccc(Cl)cc2)cc1 |  | 6.16% [at 42.5 µM] |
| CN(C)C(=S)SC(=S)N(C)C | inactive |  |
| CC(C)(C)c1ccc(S)cc1 |  | 9.11% |
| CCCCOC(=O)C(C)OC(=O)CCC (stereo not given) |  | 1.42% |
| OCCCCCCCl |  | 5.18% |
| C[C@@H]1CC(=O)NN=C1c1ccc(NN=C(C#N)C#N)cc1 | inactive |  |
| CCO[Si](OCC)(OCC)c1ccccc1 |  | 3.95% |
| O=C1OC(=O)c2ccc3c4c(ccc1c24)C(=O)OC3=O |  | -3.29% |
| O=C(O)c1ccc([N+](=O)[O-])cc1 | inactive |  |
| CC(C)=CCC[C@H](C)CC=O |  | 4.86% |
| O=S(=O)(O)c1cccc2c(S(=O)(=O)O)cccc12 |  | -10.6% |
| C[N+](C)(C)CC[N+]1(C)Cc2c(Cl)c(Cl)c(Cl)c(Cl)c2C1 |  | 7.41% [at 42.5 µM] |
| C[Si]1(C)O[Si](C)(C)O[Si](C)(C)O[Si](C)(C)O[Si](C)(C)O1 |  | 0.656% |
| CC(C)c1cccc(O)c1 |  | 4.52% |
| COC(=O)Cc1cccc2ccccc12 |  | -12.3% |
| CC1(C)C(C=C(Cl)Cl)C1C(=O)OCc1cccc(Oc2ccccc2)c1 (stereo not given) | inactive |  |
| CCOC(=O)CC(C)=O |  | -10.8% |

| SMILES | Potency | activity change, negative = inhibition |
| --- | --- | --- |
| C#CC(O)CCC (stereo not given) |  | 1.73% |
| O=C1OC(CN2CCOCC2)CN1/N=C/c1ccc([N+](=O)[O-])o1 (stereo not given) |  | -1.73% [at 42.5 µM] |
| O=C(O)c1ccc(C(=O)O)c(C(=O)O)c1 | inactive |  |
| Cc1ccc(CO)cc1 |  | -0.186% |
| C/C(Cl)=C/CCl |  | -2.03% |
| CCCSc1ccc2nc(NC(=O)OC)[nH]c2c1 | inactive |  |
| Cc1ccc(-c2ccccc2)cc1 |  | -1.45% |
| COc1ccc(N)c(OC)c1 | inactive |  |
| CC(C)S |  | 0.36% |
| CCC(=O)OC(C)(C)C1CC=C(C)CC1 (stereo not given) |  | -10.3% |
| CCCCC(CC)COC(C)=O (stereo not given) | inactive |  |
| CCC(C)c1ccccc1O (stereo not given) | inactive |  |
| NC(=O)c1ccccc1N |  | -0.967% |
| CC(=O)Nc1ccc(C)cc1 |  | 2.45% |
| Cc1ccc(C(C)NC(=O)[C@@H](NC(=O)OC(C)C)C(C)C)cc1 (stereo not given in full) |  | -4.26% |
| O=C(O)CC(=O)O |  | 2.82% |
| CCCCCCCCC(=O)OCC |  | 4.27% |
| Cc1cccc(N)n1 |  | -0.354% |
| O=[N+]([O-])c1cncn1CCN1CCOCC1 |  | -6.97% [at 42.5 µM] |
| Cc1ccc(NC(=O)N(C)C)cc1NC(=O)N(C)C |  | -14.8% |
